Integrin act MD: qHTS for Activators of Integrin-Mediated Alleviation for Muscular Dystrophy | alpha7betagal myoblasts, beta-gal FDG fluorescence, 48 h | Potency, µM (series often up to 38.3 µM), for the others: at the highest dose activation, actives largely listed as activators | actives 0.064% (n = 350,000) | AID 624291, 2012;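 note: potency is the fitted concentration of half-maximal effect; 100% = response of the positive control SU9516; nearly all actives have a fitted effect of over 60% in size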
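Alpha7betagal+/- myoblasts (passage 13) were plated 16-24 hr, then exposed to compounds (1:260 dilution of DMSO stock) for 48 hours at 37C. After MPER lysis, β-galactosidase reporter activity was read as FDG fluorescence (ex 480/em 540) after 30 minutes.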
D3 ag: qHTS of D3 Dopamine Receptor Agonist: qHTS. D(3) dopamine receptor (Homo sapiens), P35462. D3R DiscoveRx beta-arrestin cells, luminescence, 90 min. max activation, %. actives 0.58% (n = 410,000). AID 652048, 2013; in the data active = max activation above about 30%; note: 0% is about no effect
Target sequence (P35462 whole entry, looked up): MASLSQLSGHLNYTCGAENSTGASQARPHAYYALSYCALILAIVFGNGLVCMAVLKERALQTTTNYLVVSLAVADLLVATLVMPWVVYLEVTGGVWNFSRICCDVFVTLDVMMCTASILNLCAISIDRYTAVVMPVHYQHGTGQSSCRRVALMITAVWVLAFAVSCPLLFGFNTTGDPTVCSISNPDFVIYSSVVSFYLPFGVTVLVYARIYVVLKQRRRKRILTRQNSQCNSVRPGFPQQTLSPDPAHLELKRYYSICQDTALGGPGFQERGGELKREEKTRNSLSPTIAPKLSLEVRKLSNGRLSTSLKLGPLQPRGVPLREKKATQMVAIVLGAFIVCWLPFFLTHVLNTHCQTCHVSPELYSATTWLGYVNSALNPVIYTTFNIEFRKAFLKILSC
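Agonist-mode cell screen: cells plated at 1500/well and incubated overnight at 37 °C, then exposed to library compounds for 90 min at 37 °C. Detection reagent was added for 30–60 min at room temperature, and luminescence was read.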
S2 tox: Viability Counterscreen for Primary qHTS for Inhibitors of ATXN expression | Potency, µM (highest dose often 56.7 µM), most hits filed as cytotoxic | actives 0.49% (n = 400,000) | S2 cells (HEK-293 line with an ATXN2-luciferase reporter) viability, CellTiter-Fluor protease fluorescence, 24 h; note: potency is the fitted concentration of half-maximal effect; nearly all actives have a fitted effect of over 40% in size
ATXN2 expr inh: Primary qHTS for Inhibitors of ATXN expression; HEK-293 ATXN2-luciferase reporter, luminescence, 24 h; Potency, µM (titrated, usually from 57 µM), inactives show at the highest dose activity change, negative = inhibition, hits mostly inhibitors; actives 0.72% (n = 360,000); AID 1745845, 2022; note: potency is the fitted concentration of half-maximal effect; % is set by controls: 0 for no effect and ±100 for the full control effect; nearly all actives have a fitted effect of over 55% in size
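ATXN2-luciferase reporter cells (luciferase flanked by upstream and downstream ATXN2 gene portions) were treated 24 h at 37 °C with compounds at up to 57 uM. SteadyGlo luminescence gave expression; GF-AFC fluorescence gave viability.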
DRD3 antagonist: qHTS of D3 Dopamine Receptor Antagonist: qHTS; D(3) dopamine receptor (Homo sapiens), P35462; D3R cells, DiscoveRx beta-arrestin luminescence, antagonist mode; hits give low values; max response, negative = inhibition, %; actives 2.5% (n = 360,000); AID 652054, 2013; in the data active = max response below about -50%; inconclusive = no clear call, values can overlap the other calls; note: % is set by controls: 0 for no effect and ±100 for the full control effect
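Cells expressing the human receptor were seeded at 1500 cells/well, incubated overnight at 37 degrees C in 5% CO2, then exposed to library compounds with dopamine controls for 90 minutes at 37 degrees C before luminescent detection.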
IL-1B inflam inh: qHTS for Inhibitors of Inflammasome Signaling: IL-1-beta AlphaLISA Primary Screen | THP-1 LPS/ATP IL-1B secretion, AlphaLISA, 16 h; hits give low values | activity change, % at 57.5 µM | actives 4.7% (n = 360,000) | AID 743279, 2014; in the data active = activity change below about -50%; inconclusive = mostly about -30% to -49%; note: % is set by controls: 0 for no effect and ±100 for the full control effect
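THP-1 cells pretreated 1 hr with compounds (up to 57.5 uM final), then stimulated with LPS (250 ng/mL final) plus ATP (1.25 mM final); secreted IL-1B measured by AlphaLISA after 16 hr, decreased signal indicating inhibition.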
* hit, by the source's call; i = inactive; ? = inconclusive; nt = no result shown; [ ] = remark or other dose. The list is not random: actives were taken first. Their share in the collection is about 7%. Unless noted, calls come from the whole dose curve; as a rule, active = well fitted curve in the direction sought with a large enough effect; inconclusive = small, poorly fitted or top-dose-only effect, or another doubt; inactive = no such curve, though single readings can be large; an effect the other way counts as inactive or inconclusive.

SMILES	Integrin act MD	D3 ag	S2 tox	ATXN2 expr inh	DRD3 antagonist	IL-1B inflam inh
O=C(Nc1ccc(Cl)c(S(=O)(=O)N2CCOCC2)c1)c1cn2ccccc2n1	18.1%	5.2	i	4.1%	4.3	34.3
CN(C)c1ccc(/C=C2\CCC/C(=C\c3ccccc3)C2=O)cc1	0.0%	7.7	i	24.7%	-2.7	-64.7*
O=S(=O)(Nc1cccc(S(=O)(=O)N2CCCC2)c1)c1ccc(F)cc1	5.0%	1.4	?	-6.9%	15.9	14.4
C[C@H]1CN([C@@H](C)CO)C(=O)CCCn2nncc2CO[C@@H]1CN(C)Cc1cccc(C(F)(F)F)c1	-3.1%	-7.7	i	-12.7%	-23.3	10.5
CC1(C)CC(=O)c2cc(OCC(=O)NCCCN3CCN(c4ccc(F)cc4)CC3)ccc2O1	-45.2%	-53.8	i	-6.3%	-80.8*	?
Oc1c(Cl)cc(Cl)cc1CNn1cnnc1	0.8%	-7.4	i	18.3%	?	-11.2
COC(=O)c1ccc(CN2C(=O)NC3(CCCc4ccccc43)C2=O)o1 (stereo not given)	-0.6%	-0.1	i	-1.1%	22.8	12.2
OC1c2cc(Br)ccc2N=C2CCCCCN21 (stereo not given)	nt	-3.2	i	6.0%	-21.3	28.1
CC(C)CC(=O)N1CCN(Cc2ccccc2Cl)CC1	4.3%	2.8	i	nt	11.5	-9.2
Cc1cc(C(=O)OCC(=O)NCCc2ccccc2)c2ccccc2n1	10.7%	50.8*	i	-1.9%	-13.6	19.7
CC1CCCCC1NC(=O)/C(C#N)=C/c1ccccc1F (stereo not given)	-66.5%	1.3	?	?	-4.2	-101.2*
CCCc1cc(CNC(=O)C2CCC(=O)N(Cc3ccccc3F)C2)on1 (stereo not given)	-5.4%	5.7	i	19.6%	28.7	2.5
Cc1ccc(-n2sc3ccccc3c2=O)cc1S(=O)(=O)N1CCCCC1	0.0%	-48.9	?	-24.5%	?	-105.6*
COc1ccc(/C=N/NC(=O)c2cc[n+]([O-])cc2)cc1O	-19.3%	-7.8	i	36.2%	-9.6	16.7
CCOc1ccc(C(=O)/C=C/c2cc(OC)c(OC)c(OC)c2)cc1	-68.6%	5.2	i	-29.7%	-6.5	-94.2*
CCCCCC(O)(c1ccc(OCC)cc1)C(CN1CCOCC1)c1ccccc1 (stereo not given)	-56.4%	-14.4	i	-24.6%	4.7	-85.3*
O=C(CCC(=O)N(CC(=O)NC1CCCC1)c1ccccc1F)Nc1nccs1	-13.4%	3.7	i	18.2%	0.7	-18.5
C=CCc1ccc(OCCCCNC2CCCC2)c(OC)c1	-54.5%	-19.8	i	1.8%	-68.8*	-5.5
O=C(CSCc1ccccc1Cl)Nc1c[nH]c(=O)[nH]c1=O	4.3%	28.0	i	4.6%	16.9	17.1
Cc1ccc(C(C)C)c(OCCOCCN2CCNCC2)c1	-38.4%	1.7	i	12.2%	7.7	-11.9
O=C(CSc1ncc(C(F)(F)F)cc1Cl)N1CCN(S(=O)(=O)c2ccc3ccccc3c2)CC1	-4.7%[7.66 µM]	-0.9	i	-0.5%	9.5	-18.3
C[C@H]1CN(S(=O)C(C)(C)C)[C@@H](CCO)/C1=C\c1ccccc1 (stereo not given in full)	-3.4%	-0.7	i	4.1%	-7.2	12.9
CCN[C@@H]1C[C@H](N)[C@@H](OC2OC(CN)=CCC2N)[C@H](O)[C@H]1O[C@H]1OC[C@](C)(O)[C@H](NC)[C@H]1O (stereo not given in full)	nt	49.1*	i[0.575 µM]	-1.7%[0.709 µM]	nt	nt
CC(c1ccccc1)N1C(=O)c2ccc(C(=O)Nc3ccccc3C(=O)O)cc2C1=O (stereo not given)	-37.0%	31.8*	i	4.8%	105.4	36.5

Compound activity as filed in PubChem BioAssay.
